Legend:
Assay type in all cases: functional
[1] = target: Solute carrier family 2, facilitated glucose transporter member 1 (Homo sapiens) (UniProt P11166); experiment: ST_JUDE_LEISH: Cytotoxicity at 2uM final concentration against transgenic Leishmania Mexicana promastigotes LmGLUT1 that are glucose transport deficient and complemented with the human glucose transporter GLUT1. Activity is measured by DNA content using SYBR green in vitro
[2] = target: Hexose transporter 1 (Plasmodium falciparum) (UniProt O97467); experiment: ST_JUDE_LEISH: Cytotoxicity at 2uM final concentration against transgenic Leishmania Mexicana promastigotes LmPfHT that are glucose transport deficient and complemented with the Plasmodium falciparum hexose transporter. Activity is measured by DNA content using SYBR green in vitro
[3] = target: Glucose transporter (Leishmania mexicana) (UniProt O61059); experiment: ST_JUDE_LEISH: Cytotoxicity at 2uM final concentration against transgenic Leishmania Mexicana promastigotes LmGT2 that are glucose transport deficient and complemented with the L. Mexicana glucose transporter 2. Activity is measured by DNA content using SYBR green in vitro

Sequence of Solute carrier family 2, facilitated glucose transporter member 1 (Homo sapiens) (P11166 whole entry): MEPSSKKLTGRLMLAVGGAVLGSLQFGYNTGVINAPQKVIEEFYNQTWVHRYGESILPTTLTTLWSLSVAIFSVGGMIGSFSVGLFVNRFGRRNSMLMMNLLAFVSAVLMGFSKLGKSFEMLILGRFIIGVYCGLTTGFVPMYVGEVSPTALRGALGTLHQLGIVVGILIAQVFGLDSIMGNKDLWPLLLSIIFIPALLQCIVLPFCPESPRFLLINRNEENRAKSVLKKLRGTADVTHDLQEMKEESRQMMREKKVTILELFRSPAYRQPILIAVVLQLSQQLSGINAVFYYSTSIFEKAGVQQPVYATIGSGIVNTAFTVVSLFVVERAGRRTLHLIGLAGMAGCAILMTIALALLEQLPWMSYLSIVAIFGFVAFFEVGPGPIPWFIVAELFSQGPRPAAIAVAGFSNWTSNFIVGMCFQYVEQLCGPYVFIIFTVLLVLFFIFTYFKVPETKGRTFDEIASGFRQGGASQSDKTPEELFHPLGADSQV

COc1cc(Nc2ncc3c(C)nc(-c4cccc(Nc5ccc(CN6CCS(=O)(=O)CC6)cc5)c4)n3n2)cc(OC)c1OC
inhibition [1]: 14%
inhibition [2]: 5.79%
inhibition [3]: 3.49%

CC1CN(c2ncc(-c3ccc(CNC4Cc5ccccc5C4)cc3)cn2)CC(C)N1 (stereo unspecified)
inhibition [1]: 2.69%
inhibition [2]: 2.64%
inhibition [3]: 0.64%

COc1ccc2ccccc2c1C=NN=c1cc(C)[nH]c2c(C)cccc12
inhibition [1]: 1.52%
inhibition [2]: 1.8%
inhibition [3]: 3.6%

C=CCOc1ccc(Cc2cnc(N)nc2N)cc1CCC
inhibition [1]: 3.94%
inhibition [2]: 4.62%
inhibition [3]: 1.19%

O=C1COc2ccc3ccccc3c21
inhibition [1]: -2.29%
inhibition [2]: 0.78%
inhibition [3]: -0.4%

COc1ccc(O)c(C(=O)c2cc(C(=O)NCCc3ccccc3)c(=O)n(CCc3ccccc3)c2)c1
inhibition [1]: 4.48%
inhibition [2]: 3.07%
inhibition [3]: 5.64%

O=C(Nc1cccc(-c2cccc(F)c2)c1)C1CCN(Cc2ccc(O)cc2)CC1
inhibition [1]: 2.54%
inhibition [2]: 2.14%
inhibition [3]: 2.19%

Nc1ccc(Oc2ccc(Cc3cnc(N)nc3N)cc2)cc1
inhibition [1]: 3.93%
inhibition [2]: 4.16%
inhibition [3]: 3.87%

CS(=O)(=O)Nc1ccc2[nH]cc(C3CCN(CCCCCNC(=O)/C=C/c4ccc(Cl)c(Cl)c4)CC3)c2c1
inhibition [1]: 3.05%
inhibition [2]: 3.77%
inhibition [3]: 3.35%

CS(=O)(=O)Cc1ccc(Nc2nccc(-c3c(-c4cccc(NC(=O)c5c(F)cccc5F)c4)nn4ncccc34)n2)cc1
inhibition [1]: 12%
inhibition [2]: 8.45%
inhibition [3]: 2.78%

COc1ccc2nccc(N/N=C/c3ccc([N+](=O)[O-])cc3)c2c1
inhibition [1]: -1.64%
inhibition [2]: -1.77%
inhibition [3]: 3.94%

COc1ccc(CNCCCCCCCNCc2ccc(Cl)c(Cl)c2)cc1Cl
inhibition [1]: 5.86%
inhibition [2]: 4.67%
inhibition [3]: 2.7%

O=C(/C=C/c1ccc(Cl)cc1)NCCCCCN1CCN(C(=O)Nc2ccc(Cl)c(C(F)(F)F)c2)CC1
inhibition [1]: 4.45%
inhibition [2]: 5%
inhibition [3]: 3.42%

Oc1ccc(CCCNc2nc(NCc3ccccc3-c3ccccc3)nc(NC3CCNCC3)n2)cc1
inhibition [1]: -1.61%
inhibition [2]: -0.26%
inhibition [3]: -0.11%

CC(Oc1c(C2CCN(CCCCNC(=O)c3ccc(-c4ccc(Cl)cc4)cc3)CC2)ccc2c1CCCC2)C(N)=O (stereo unspecified)
inhibition [1]: -0.63%
inhibition [2]: -0.36%
inhibition [3]: -0.27%

CCOC(=O)CC[C@H](NC(=O)c1ccc(NS(=O)(=O)c2ccc(-c3cnc(N)[nH]c3=O)cc2)cc1)C(=O)OCC
inhibition [1]: 4.2%
inhibition [2]: 5.08%
inhibition [3]: 4.7%

Cc1c(C(=O)C2CC2CN2CCC(N3CCCC3)CC2)sc2ccccc12 (stereo unspecified)
inhibition [1]: 7.33%
inhibition [2]: 11.8%
inhibition [3]: 5.26%

Source: ChEMBL document CHEMBL3433997, “St. Jude Leishmania screening dataset” (2016)
